D1 antagonist: antagonists of human D1 dopamine receptor. P21728. HEK293 TREx D1 cells, calcium flux, dopamine EC80; active compounds read low. activity change, negative = inhibition, % at 10 µM. 360,000 tested, 3.2% active. AID 504652; in the data active = activity change below about -30%
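Compound effects on dopamine-evoked calcium signalling were measured in tetracycline-induced HEK293 Trex D1 cells. Dopamine at EC80 followed a 180 s compound pre-read, and fluorescence was tracked kinetically for 180 s more.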
TRHR PAM: TRH receptor (human) allosteric enhancement | enhancement, % at 2 µM | TRHR cells, fluo-8 calcium fluorescence, EC20 TRH enhancement | 360,000 tested, 0.66% active; in the data active = enhancement above about 30%
Target sequence (P34981 whole entry, looked up): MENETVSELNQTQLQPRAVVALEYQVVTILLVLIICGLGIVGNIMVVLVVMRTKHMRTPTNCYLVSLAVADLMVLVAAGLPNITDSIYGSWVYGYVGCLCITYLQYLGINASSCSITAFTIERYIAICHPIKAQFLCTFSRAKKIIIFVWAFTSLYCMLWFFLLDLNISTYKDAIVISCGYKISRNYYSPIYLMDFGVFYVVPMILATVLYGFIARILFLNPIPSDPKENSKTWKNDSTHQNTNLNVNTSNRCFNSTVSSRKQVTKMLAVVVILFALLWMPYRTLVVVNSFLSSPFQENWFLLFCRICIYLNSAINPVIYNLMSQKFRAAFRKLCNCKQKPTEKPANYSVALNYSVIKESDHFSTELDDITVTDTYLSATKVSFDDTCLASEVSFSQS
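Enhancer read-out: after compound pinning and an initial kinetic agonist-mode read, an EC20 of TRH (10 nM final) was injected and fluo-8 calcium signal (Ex 480/Em 530) followed at 1 s/cycle for 100 cycles in TRHR-expressing cells.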
D1 agonist: activates the human D1 dopamine receptor. P21728. HEK293 T-REx D1 cells, calcium flux, agonist mode. activation, % at 2 µM. 360,000 tested, 1% active
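Tetracycline-induced HEK293 TREx D1 cells, force-coupled to calcium signalling, were dye-loaded with a no-wash calcium kit. Compound was pin-added after a 10 s baseline. Fluorescence was read kinetically at 1 cycle/s for 180 s, with calcium rises flagged as agonism.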
D1 potentiator: potentiators of human D1 dopamine receptor; 360,000 tested, 0.036% active; HEK293 TREx D1 cells, calcium flux, dopamine EC20 potentiation; P21728; AID 504651; potentiation, % at 10 µM; in the data active = potentiation above about 30%
TRHR agonist: activates the human TRH receptor | P34981 | TRHR cells, calcium flux fluo-8, FDSS agonist mode | activation, % at 2 µM | 360,000 tested, 0.18% active
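Steps: seed TRHR cells overnight; add fluo-8 no-wash Ca dye, RT 30 min–1.5 h; record 10 s baseline; pin-transfer compounds; monitor fluorescence 1 cycle/s for the agonist window. Calcium increases flag candidate agonists.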
Numbers stand for hits; . = inactive; / = no result shown; ! = not active in a repeat. Only some compounds are listed: those with a hit (about 4.6% of all), similar ones and a draw of the others. Rule as the data show it, unless noted: active = activation above about 30%; inactive = the rest.

SMILES	D1 antagonist	TRHR PAM	D1 agonist	D1 potentiator	TRHR agonist
CC(=NCC1CCCO1)c1c(O)n(-c2ccccc2C)c(=O)[nH]c1=O (stereo not drawn)	.	.	.	.	.
Cc1ccc2c(c1)C1CN(C)CCC1N2C(=O)Nc1cccc(C(F)(F)F)c1 (stereo not drawn)	/	.	.	.	.
CC1=C[C@@H]2c3cccc4[nH]cc(c34)C[C@H]2N(C)C1	-37.5	.	30.6	.	.
COc1ccc(-c2nc(CN3C(=O)CN=C(c4ccccc4Cl)c4cc(Cl)ccc43)c(C)o2)cc1OC	.	.	.	.	.
CN1CCc2nc(SCc3ccccc3Br)c(C#N)cc2C1	-35	.	.	.	.
COc1ccc(-c2nc(CN3C(=O)CN=C(c4ccccc4)c4ccccc43)c(C)o2)cc1OC	-31	.	.	.	.
O=C(C(Cc1ccccc1)NS(=O)(=O)c1cccc2nsnc12)N1CCC2(CC1)OCCO2 (stereo not drawn)	.	.	.	.	.
COc1ccc(OCC(=O)N2CCN(Cc3cc(=O)n4nc(-c5ccccc5C)sc4n3)CC2)cc1	.	.	.	.	.
COC(=O)C(Cc1ccc(N(CCCl)CCCl)cc1)N=Cc1ccccc1O (stereo not drawn)	-40	.	.	.	.
Cc1cc(C)n(-c2ccc(NN=C(C#N)C#N)cc2)n1	-31	.	41	.	.
Cc1c(CC(=O)N2C[C@H]3C[C@@H](C2)c2cccc(=O)n2C3)c(=O)oc2cc(O)c(Cl)cc12	-47	.	.	.	.
N#CCCn1cc(C(=O)Nc2ccccc2Cl)c(-c2ccc(F)cc2)n1	.	.	.	.	.
O=C(C1CCCN(S(=O)(=O)c2cccc3nsnc23)C1)N1CCC2(CC1)OCCO2 (stereo not drawn)	-36	.	.	.	.
CCCCc1ccc2[nH]cc(CCN)c2c1	.	.	90	.	.
Cc1cc(N2CCNCC2)nc2ccccc12	.	.	.	.	.
FCCN(CCF)c1cccc(Cl)c1	-34	.	.	.	.
C=C(C=O)CC1CC(O)[C@]2(C)OC3C[C@@H]4OC5C[C@]6(C)O[C@]7(C)CCC8OC9C[C@]%10(C)OC(/C(C)=C\CO)C(O)CC%10OC9CC(C)C8OC7CC6O[C@]5(C)C/C=C\C4OC3CC2O1 (stereo partly drawn)	.	.	.	.	.
COC(=O)C1=C(c2ccc(F)cc2OCc2ccccc2)C[C@@H]2CC[C@H]1N2C(=O)NCCc1ccc(F)cc1	-32	.	.	.	.
CC1=C2C(=O)C3C(CC=C4CC(O)CCC43C)C2CCC12OC1CC(C)CNC1C2C (stereo not drawn)	.	.	.	.	.
COC(=O)C1=C(c2cccc(OCc3ccccc3)c2)C[C@@H]2CC[C@H]1N2C(=O)NCc1cccc(OC)c1	/	.	.	.	.
CCOC(=O)C1=C(N)Oc2c(c(=O)oc3ccccc23)C12C(=O)N(C)c1ccccc12 (stereo not drawn)	-67	.	.	.	.
NC1CCc2cc(O)c(O)cc2C1 (stereo not drawn)	-102	.	77	.	.
CC(C)CCn1c(N)c(C(=O)OCC2CCCO2)c2nc3ccccc3nc21 (stereo not drawn)	-36.0	.	.	.	.
O=C(Nc1cccc(C(F)(F)F)c1)OC1CN2CCC1CC2 (stereo not drawn)	.	.	.	.	.
Cc1ccc(-n2c(O)c(C=NC3CCCC3)c(=O)[nH]c2=O)c(C)c1	.	41	.	.	.
SMILES	D1 antagonist	TRHR PAM	D1 agonist	D1 potentiator	TRHR agonist
Cc1ccc(-n2c(=O)[nH]c3ccc(Br)cc3c2=O)cc1	.	.	.	.	.
Cc1cc(O)c2c3c(c(=O)oc2c1)CCC(C)C3 (stereo not drawn)	-35	.	37	.	.
COC(=O)[C@@]1(Cc2ccc(F)cc2)[C@H]2c3cc(C(=O)N(C)C)[nH]c3C[C@H]2CN1C(=O)c1ccccc1	-32.7	.	.	.	.
COc1ccc2c3c([nH]c2c1)C(C)=NCC3	.	.	.	.	.
CN1C(=O)C(=Cc2ccc(N3CCCCC3)o2)C(=O)N(C)C1=S	.	.	85.4	.	.
CN1C[C@H](CO)C=C2c3cccc4[nH]cc(c34)C[C@H]21	-76	.	.	.	.
CC(Cc1ccccc1Sc1ccc(O)cc1)N(C)C (stereo not drawn)	-48	.	.	.	.
O=c1[nH]c(=O)n(-c2ccccc2)c(O)c1/C=C/C=Nc1ccccc1	.	.	.	.	.
NCCc1c[nH]c2ccccc12	.	.	.	.	.
COc1cc(CN2CCN(c3cc(C)ccc3C)CC2)ccc1O	-89	.	.	.	.
NC(N)=N/N=C/c1ccc(N(c2ccccc2)c2ccccc2)cc1	.	.	.	.	.
CCCCn1c(N)c(C(=O)OCC2CCCO2)c2nc3ccccc3nc21 (stereo not drawn)	.	.	.	.	.
CCOC(=O)c1ccc(NC(=O)c2c(O)[nH]c(=O)[nH]c2=O)cc1	.	.	241	.	73
Cc1ccc(/C=C2/C(=O)NC(=O)N(Cc3ccc(F)cc3)C2=O)o1	.	.	.	.	.
Cc1c(CC(=O)N2C[C@H]3C[C@@H](C2)c2cccc(=O)n2C3)c(=O)oc2c(C)c(O)ccc12	.	.	.	.	.
CC(C)N1CCN(Cc2cccc3c2OCO3)CC1CCO (stereo not drawn)	.	.	.	.	.
COc1cc2[nH]c(=O)n(-c3ccc(C)cc3)c(=O)c2cc1OC	-44!	.	.	.	.
CCOc1ccc2nc(NC(=O)c3cccn(Cc4ccc(Cl)cc4)c3=O)sc2c1	.	.	.	.	.
COC(=O)C1=C(c2cccc(OCc3ccccc3)c2)C[C@@H]2CC[C@H]1N2C(=O)NCc1cc(C)oc1C(F)(F)F	-31	.	.	.	.
Cc1cc(OCC(=O)N2CCN(CCc3ccccn3)CC2)cc(C)c1Cl	.	.	.	.	.
COc1cc(C(c2c(O)c3ccccc3oc2=O)c2c(C)n(C)n(-c3ccccc3)c2=O)ccc1OCC(=O)O (stereo not drawn)	.	.	.	.	.
CC(C)(C)c1cc([N+](=O)[O-])cc(C(C)(C)C)c1O	-36	.	34	.	.
COc1ccc(-n2c(/C=C/c3cccc(F)c3)nc3ccccc3c2=O)cc1Cl	.	.	.	.	.
Cc1cccc(NP(=O)(Oc2ccccc2F)Oc2ccccc2F)c1	.	.	.	.	.
N#CC(C#N)=NNc1ccc(-n2ccc(C(F)(F)F)n2)cc1	-36	.	33	.	.
Cc1ccc(C(=O)N[C@@H](C)CN2C3=NC[C@@H](Cc4ccccc4)N3C[C@H]2Cc2ccc(O)cc2)cc1Br	-44	.	.	.	.
CN(C)c1ccc(/C=C2/C(=O)NC(=O)N(CCc3ccc(F)cc3)C2=O)cc1	.	.	.	.	.
O=C1NC(=S)N(c2ccccc2)C(=O)/C1=C/c1ccco1	.	.	.	.	.
